In PubChem BioAssay (NCI):
This is part of a sample that, as a whole, favours compounds with a hit. Of some 83,000 tested, about 20% had one in any assay.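 The test compound was applied at a single concentration to cells in 96-well plates for 48 hours, and percent growth was recorded.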 A number with no mark means an inactive call. The source made the active and inactive calls.

system: UO-31 renal; assay: NCI-60 one-dose screen, 48 h (100 = growth as untreated, 0 = no growth, -100 = all killed); conditions: 10 µM
Method: Growth inhibition of the UO-31 human tumor cell line is measured as a screen for anti-cancer activity. Cells are grown in 96 well plates and exposed to the test compound for 48 hours. Compounds are tested at a single concentration, which is 10^-5 M for most compounds. The reported endpoint is percent growth (GI% or GIPRCNT), where numbers from 0 - 100% represent growth inhibition, and numbers from -100% - 0 represent cell death. For example, a value of 40 represents 60% growth inhibition. A value of 0 means no net growth occurred over the course of the experiment. A value of -40 indicates 40% of cells at the beginning of the experiment died by the end of the experiment. A value of -100 means all cells are dead at the end of the experiment.
NCI-60 Human Tumor Cell Lines Screen was performed using the standard one-dose NCI protocol, which is described in more detail at https://dtp.cancer.gov/discovery_development/nci-60/default.htm.
Compounds with GIPRCNT values below 10 were considered active. Activity score was based on GIPRCNT using the following formula: […]
Score is 0 for GIPRCNT values of 100 or above, 50 for GIPRCNT values of 0, and 100 for GIPRCNT values of -100.

Compared with `c1ccc(CNc2nc(Nc3ccc(-c4nc5ccccc5[nH]4)cc3)c3cn[nH]c3n2)cc1`, `Oc1ccccc1-c1nnc(Cn2c(Cc3cccc4ccccc34)nc3ccccc32)o1` is higher in growth: 29.9% for the first, 63% for the second.

First: O=S(=O)(O)C1(O)CCCCC1
Second: CCNC1(NC#N)CCCCC1
The growth of the first is lower: 58.9% for the first, 90.9% for the second.

Compared with `CCSc1nc2c([nH]1)c(=O)n(C)c(=S)n2C`, `CCOC(=O)c1c(O)c2cc(-c3ccccc3)nc(OCC)c2c(=O)n1C` is lower in growth: 98.2% for the first, 79.6% for the second.

Compared with `CCCCCN(CCCCC)C(C)C(O)c1ccc2cc(Cl)c3ccccc3c2c1` (stereo not given), `CCN(CCCNC(=O)Cc1cc(=O)oc2cc(N(C)C)ccc12)CCNc1ccnc2cc(Cl)ccc12` is higher in growth: 70.6% for the first, 84.7% for the second.

Going from `CCN(Cc1ccccc1)C1CCN(Cc2cc(Br)ccc2O)CC1` to `O=C(Nc1ccc(OS(=O)(=O)Cc2ccccc2)cc1)C12CC3CC(CC(C3)C1)C2`, the growth rises from 23.5% to 78.4%.

First: CCc1nn2c(-c3ccccc3)c(-c3cc(OC)c(OC)c(OC)c3)nc2s1
Second: COc1cc(-c2cc(/C=C/C(C)=O)[nH]n2)cc(OC)c1OC
The growth of the first is higher: 57.6% for the first, 52.4% for the second.

First: NC(N)=NS(=O)(=O)c1ccc(Nc2ccc3nnc(-c4ccncc4)n3n2)cc1
Second: Cc1ccc(S(=O)(=O)Oc2ccccc2-c2ccccc2)cc1
The growth of the first is higher: 78.6% for the first, 22.5% for the second.

Compared with `CNC(=S)Sc1ccc([N+](=O)[O-])cc1[N+](=O)[O-]`, `COc1ccc(/C(=C/c2cc(OC)c(OC)cc2[N+](=O)[O-])C(=O)O)cc1` is higher in growth: 60.2% for the first, 83% for the second.

Compared with `COc1cccc(C(=O)NNc2nc(N3CCOCC3)nc(N3CCN(C(c4ccccc4)c4ccccc4)CC3)n2)c1`, `O=C(c1ccccc1)C(Nc1ccccc1)c1ccccc1` (stereo not given) is higher in growth: 39.7% for the first, 66.9% for the second.

Compared with `CCN(CC)CC(O)CNc1ccnc2cc(Cl)c(Cl)cc12` (stereo not given), `Nc1cc2c(cc1Cl)-c1ccc(Cl)cc1C2=O` is higher in growth: 53.7% for the first, 61.6% for the second.

First: COc1ccccc1CNCCCN1C(=O)c2ccc3c4c(ccc(c24)C1=O)C(=O)N(CCCNCCNCCCN)C3=O
Second: COc1cc(-c2cc(-c3ccc(C)cc3)nc3nc(N)[nH]c(=O)c23)ccc1Oc1ccnc2cc(Cl)ccc12
The growth of the first is higher: 77.3% for the first, 56.3% for the second.

Going from `COc1ccc(Cn2cc3c(c2-c2ccccc2)CC(C)(C)c2cnoc2-3)cc1` to `CC(Oc1ccc(Cl)cc1)c1ccccc1` (stereo not given), the growth rises from 43.9% to 77.6%.

Going from `O=C(N/N=C/c1ccccc1O)c1ccccc1` to `Cc1ccc(C)c(S(=O)(=O)NC2c3ccccc3Oc3ccccc32)c1`, the growth rises from 12.2% to 81.4%.

Compared with `CCCCc1ccc(NC(=O)N(CCCl)N=O)cc1`, `O=NN(CCCl)C(=O)Nc1ccc(NC(=O)N(CCCl)N=O)cc1` is higher in growth: 81.3% for the first, 96.6% for the second.

Going from `Cc1ccccc1[P+](Cc1ccccc1)(c1ccccc1)c1ccccc1` to `Cc1ccc([P+](Cc2ccccc2)(c2ccccc2)c2ccccc2)cc1`, the growth rises from 67.8% to 68.7%.

First: COc1cc(C2c3cc4c(cc3C(O)C(CO)C2CO)OCO4)cc(OC)c1OC (stereo not given)
Second: Cc1cc2cc3c(=O)[nH]c(=O)cc-3n(CC(O)C(O)C(O)CO)c2cc1C (stereo not given)
The growth of the first is lower: 13.4% for the first, 99.2% for the second.

Compared with `CCCCCc1cc[n+](CC(=O)c2ccc(Cl)cc2)cc1`, `Cc1ccc(C(=O)O)c(N)c1C` is lower in growth: 91.2% for the first, 57.6% for the second.

In the case of `Nc1ncc(-c2ccc(C(F)(F)F)cc2)c(NC2CCCCCC2)n1`, the growth was 23.6%.

For `CCCCCCCCCCCCCCCCn1cc[n+](C)c1`, the growth was -85.9% (active).
`C#CCNCCCN1C(=O)c2ccc3c4c(ccc(c24)C1=O)C(=O)N(CCCNCC#C)C3=O` was tested, and the growth was -62.1% (active).
With `COc1ccc(C(=O)/C=C/c2cc(-c3ccc(OC)c(OC)c3)n[nH]2)cc1OC` the growth was -95% (active).
In the case of `O=C(Nc1cccc(Cl)c1)Nc1cc2ncncc2cc1OCc1cccc(F)c1`, the growth was 9.37% (active).
With `Cc1ccc(/C=C2\CN(Cc3cn(CCNc4ccnc5cc(Cl)ccc45)nn3)C/C(=C\c3ccc(C)cc3)C2=O)cc1` the growth was -78.8% (active).
